Experiment [1] in a line: ATG_E_Box_CIS: Attagene CIS-FACTORIAL HepG2 Assay for human Enhancer Box (E-box) (AID 2282936). The following applies: HepG2 E-box cis-reporter transcription, actives raise or lower the signal. An outline of the steps: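 Multiplexed CIS reporter system in transiently transfected HepG2 cells measures native transcription factor activity. Reporter RNA after 24 h exposure is profiled by RT-PCR-capillary electrophoresis.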

A short description of experiment [2]: ATG_M_61_CIS: Attagene CIS-FACTORIAL HepG2 Assay for M61 Transcription Factor (Internal Marker) (AID 2282937). The following applies: HepG2 Attagene CIS-FACTORIAL M61 internal marker reporter; actives raise or lower the signal. The procedure, abridged:
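Readout is reporter mRNA by RT-PCR, fluorescent primer extension and capillary electrophoresis, with gain or loss fitted relative to DMSO. Transfected HepG2 cells carrying endogenous-TF-driven cis reporters were exposed to chemicals for 24 hours.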

Experiment [3] in a line: ATG_EGR_CIS: Attagene CIS-FACTORIAL HepG2 Assay for human Early Growth Response 1 (EGR1) (AID 2282938). Conditions: HepG2 Attagene CIS-FACTORIAL EGR reporter mRNA; actives raise or lower the signal. The procedure, abridged: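 After 24 h compound exposure, RNA from reporter-transfected HepG2 cells was reverse-transcribed, PCR-amplified, fluorescently labelled and resolved by capillary electrophoresis. EGR1 reporter transcript changes, up or down, were fitted against DMSO, reflecting endogenous transcription-factor activity.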

A short description of experiment [4]: ATG_M_19_CIS: Attagene CIS-FACTORIAL HepG2 Assay for M19 Transcription Factor (Internal Marker) (AID 2282939). The following applies: HepG2 Attagene CIS-FACTORIAL M19 internal marker reporter; actives raise or lower the signal. The procedure, abridged: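 Readout: fluorescent reporter-transcript fragments by capillary electrophoresis after RT-PCR. Human HepG2 liver cells carried transfected MRTU constructs reporting endogenous transcription-factor activity; exposure 24 h. Gain or loss of signal fitted relative to DMSO.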

Experiment [5] in a line: ATG_Ets_CIS: Attagene CIS-FACTORIAL HepG2 Assay for human Erythroblast Transformation Specific (ETS) (AID 2282941). Conditions: HepG2 ETS cis-reporter transcription, actives raise or lower the signal. The procedure, abridged: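 HepG2 cells transiently transfected with cis-promoter reporter transcription units were dosed for 24 h; reporter mRNA was measured by RT-PCR, 6-FAM primer extension, HpaI digestion and capillary electrophoresis, with bidirectional fitting against DMSO baseline.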

Experiment [6] addresses Hepatocyte nuclear factor 3-beta (Homo sapiens) (UniProt Q9Y261). Kind of experiment: ATG_FoxA2_CIS: Attagene CIS-FACTORIAL HepG2 Assay for human Forkhead box A2 (FOXA2) (AID 2282942). The following applies: HepG2 cis-reporter transcription factor activity, 24 h; actives raise or lower the signal. An outline of the steps: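 Endogenous transcription factor activity is captured via cis-element-driven reporter transcripts in transfected HepG2. Total RNA taken at 24 h post-dosing; labelled RT-PCR products resolved by capillary electrophoresis. Gain or loss fitted versus DMSO.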

The nature of experiment [7]: ATG_FoxO_CIS: Attagene CIS-FACTORIAL HepG2 Assay for human Forkhead box O (FoxO) (AID 2282943). The following applies: HepG2 Attagene cis-reporter, FoxO element, mRNA; actives raise or lower the signal. The procedure, abridged:
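Values reflect reporter mRNA induction or loss in HepG2 cells 24 h post-dosing, fitted bidirectionally with DMSO as negative control and baseline. Detection used RT-PCR and fluorescence capillary electrophoresis.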

Experiment [8] is described as follows: ATG_GATA_CIS: Attagene CIS-FACTORIAL HepG2 Assay for human GATA Binding Protein (AID 2282944). The following applies: HepG2 GATA cis-element reporter, Attagene multiplex mRNA; actives raise or lower the signal. An outline of the steps:
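Read-out: fluorescent reporter mRNA fragments resolved by capillary electrophoresis after RT-PCR. Human liver HepG2 cells carried transiently transfected cis-regulated reporter constructs; chemicals incubated 24 h; gain or loss of signal fitted relative to DMSO.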

Experiment [9] can be described thus: ATG_GLI_CIS: Attagene CIS-FACTORIAL HepG2 Assay for human Zinc Finger Protein GLI1 (AID 2282945). The following applies: HepG2, Attagene cis-factorial reporter mRNA, GLI element; actives raise or lower the signal. An outline of the steps: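 HepG2 cells transiently transfected with cis-promoter multiplexed reporter units report endogenous transcription factor activity. After 24 h chemical exposure, reporter mRNA was quantified by RT-PCR, 6-FAM labelling, HpaI digestion and capillary electrophoresis, with bidirectional fitting against DMSO.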

Experiment [10] is described as follows: ATG_ISRE_CIS: Attagene CIS-FACTORIAL HepG2 Assay for human Interferon Regulatory Factor 1 (IRF1) binding to an Interferon-Stimulated Response Element (ISRE) (AID 2282948). The following applies: HepG2 ISRE cis-reporter (Attagene), mRNA transcription readout; actives raise or lower the signal. The procedure, abridged: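 HepG2 cells transiently transfected with multiplexed cis-promoter reporter units; after 24 h compound exposure, reporter mRNA quantified by RT-PCR, FAM labelling, HpaI digestion and capillary electrophoresis. Bidirectional fit versus DMSO baseline.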

The nature of experiment [11]: ATG_M_32_CIS: Attagene CIS-FACTORIAL HepG2 Assay for M32 Transcription Factor (Internal Marker) (AID 2282949).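 Further: background control marker of the multiplexed CIS panel rather than a real target.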 The following applies: HepG2 Attagene cis-factorial M32 reporter, mRNA; actives raise or lower the signal. An outline of the steps:
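Fluorescent capillary electrophoresis peaks of HpaI-digested, FAM-labelled RT-PCR reporter products give the signal. Source: transiently transfected human liver HepG2 cells, 24 h after chemical dosing; bidirectional fitting against DMSO.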

A short description of experiment [12]: ATG_M_06_CIS: Attagene CIS-FACTORIAL HepG2 Assay for M06 Transcription Factor (Internal Marker) (AID 2282950). Conditions: HepG2 Attagene CIS-FACTORIAL M06 internal marker reporter; actives raise or lower the signal. The procedure, abridged:
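Terse: HepG2, transient MRTU transfection (FuGene 6), 24 h dosing; total RNA, oligo(dT) RT, PCR, FAM label, HpaI cut, capillary electrophoresis; bidirectional fit vs DMSO baseline; background-control endpoint.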

Experiment [13] deals with Hypoxia-inducible factor 1-alpha (Homo sapiens) (UniProt Q16665). Kind of experiment: ATG_HIF1a_CIS: Attagene CIS-FACTORIAL HepG2 Assay for human Hypoxia Inducible Factor 1 (HIF1A) (AID 2282951). Conditions: HepG2 Attagene cis-factorial HIF1a reporter transcription; actives raise or lower the signal. The procedure, abridged:
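Activity is fitted in both directions relative to DMSO. Reporter transcripts are read by RT-PCR, fluorescent primer extension and capillary electrophoresis after 24 h chemical treatment. The cells are HepG2 carrying transiently transfected cis-element-driven reporter units responding to endogenous factors.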

For experiment [14], the target named is Hepatocyte nuclear factor 6 (Homo sapiens) (UniProt Q9UBC0). Kind of experiment: ATG_HNF6_CIS: Attagene CIS-FACTORIAL HepG2 Assay for human Hepatocyte Nuclear Factor 6 (HNF6) (AID 2282952). Conditions: HepG2 Attagene cis-factorial HNF6 reporter transcription; actives raise or lower the signal. An outline of the steps:
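Reporter mRNA induction or loss in HepG2 after 24 h exposure; transient cis-MRTU transfection; fragments quantified by capillary electrophoresis; bidirectional analysis, DMSO as negative control.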

Experiment [15] concerns the target Heat shock factor protein 1 (Homo sapiens) (UniProt Q00613). Kind of experiment: ATG_HSE_CIS: Attagene CIS-FACTORIAL HepG2 Assay for human Heat Shock Transcription Factor 1 (HSE) (AID 2282953). Conditions: HepG2 HSE cis-reporter, Attagene RNA transcription; actives raise or lower the signal. The procedure, abridged:
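Read-out: fluorescence of reporter-specific RT-PCR fragments separated by capillary electrophoresis. HepG2 carrying transfected cis-element reporter units; 24 h dosing; activity fitted in both directions relative to DMSO baseline.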

Experiment [16] in a line: ATG_MRE_CIS: Attagene CIS-FACTORIAL HepG2 Assay for human Metal Responsive Element (MRE) (AID 2282954). The following applies: HepG2 MRE cis-reporter transcription, Attagene multiplex; actives raise or lower the signal. The procedure, abridged:
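Step one: transfect HepG2 with cis-regulated reporter units. Step two: dose 24 h. Step three: isolate RNA, RT-PCR, 6-FAM label, HpaI digest, capillary electrophoresis. Fit bidirectionally to DMSO.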

Experiment [17] is described as follows: ATG_GRE_CIS: Attagene CIS-FACTORIAL HepG2 Assay for human Glucocorticoid Response Elements (GRE) (AID 2282947). The following applies: HepG2 GRE cis-reporter, Attagene multiplex mRNA; actives raise or lower the signal. The procedure, abridged:
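Following 24 h chemical exposure of transiently transfected HepG2 cells, total RNA was reverse-transcribed and reporter cDNA amplified, fluorescently labelled and sized by capillary electrophoresis. Signal gain or loss was fitted relative to DMSO vehicle.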

A short description of experiment [18]: ATG_ERE_CIS: Attagene CIS-FACTORIAL HepG2 Assay for Estrogen Response Element (ERE) (AID 2282940). The following applies: HepG2 ERE cis-reporter, Attagene RNA transcript; actives raise or lower the signal. The procedure, abridged: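 Readout: reporter mRNA induction by RT-PCR, FAM-labelled primer extension, HpaI digestion and capillary electrophoresis, 24 h after dosing transfected HepG2 cells. Endogenous transcription factors act on cis-element-regulated reporters. Gain or loss fitted against DMSO.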

Experiment [19] concerns the target Bile acid receptor (Homo sapiens) (UniProt Q96RI1). Kind of experiment: ATG_IR1_CIS: Attagene CIS-FACTORIAL HepG2 Assay for human Nuclear Receptor Subfamily 1 Group H Member 4 (NR1H4), IR1 submotif (AID 2282946). Conditions: IR1 reporter transcription, actives raise or lower the signal. The procedure, abridged:
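Transient MRTU transfection, HepG2; 24 h dosing; RNA → RT-PCR → 6-FAM primer extension → HpaI digest → capillary electrophoresis fluorescence. Gain/loss of signal fitted relative to DMSO.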

Activity calls are given as the source filed them. How the source made its calls: active means hit-call score of the fitted dose curve at least 0.9, where 1 is the maximum; inactive means score below 0.9.

Chain of Hypoxia-inducible factor 1-alpha (Homo sapiens) (Q16665 whole entry, looked up): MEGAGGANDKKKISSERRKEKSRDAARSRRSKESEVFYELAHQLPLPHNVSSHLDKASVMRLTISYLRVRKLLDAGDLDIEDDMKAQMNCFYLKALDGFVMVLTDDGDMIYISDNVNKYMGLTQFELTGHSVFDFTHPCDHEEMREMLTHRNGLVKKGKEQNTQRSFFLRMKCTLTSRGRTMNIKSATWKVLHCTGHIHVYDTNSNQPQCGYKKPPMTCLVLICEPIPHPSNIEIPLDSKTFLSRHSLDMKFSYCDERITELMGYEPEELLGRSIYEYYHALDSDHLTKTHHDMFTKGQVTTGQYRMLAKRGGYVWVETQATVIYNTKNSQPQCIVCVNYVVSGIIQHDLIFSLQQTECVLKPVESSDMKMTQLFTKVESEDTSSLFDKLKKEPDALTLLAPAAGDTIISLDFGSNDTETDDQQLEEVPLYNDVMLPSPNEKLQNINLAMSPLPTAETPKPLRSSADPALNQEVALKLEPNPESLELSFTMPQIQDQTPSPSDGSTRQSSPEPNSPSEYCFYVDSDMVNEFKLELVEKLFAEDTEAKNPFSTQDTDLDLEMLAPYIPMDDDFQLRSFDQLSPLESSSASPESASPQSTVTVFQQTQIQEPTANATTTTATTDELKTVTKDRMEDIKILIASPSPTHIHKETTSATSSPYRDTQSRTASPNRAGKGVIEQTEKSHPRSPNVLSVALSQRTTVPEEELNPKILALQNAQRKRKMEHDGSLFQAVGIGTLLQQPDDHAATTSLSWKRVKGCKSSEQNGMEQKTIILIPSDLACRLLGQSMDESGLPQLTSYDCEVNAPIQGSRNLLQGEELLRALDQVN
Chain of Heat shock factor protein 1 (Homo sapiens) (Q00613 whole entry, looked up, the tested form may be a part): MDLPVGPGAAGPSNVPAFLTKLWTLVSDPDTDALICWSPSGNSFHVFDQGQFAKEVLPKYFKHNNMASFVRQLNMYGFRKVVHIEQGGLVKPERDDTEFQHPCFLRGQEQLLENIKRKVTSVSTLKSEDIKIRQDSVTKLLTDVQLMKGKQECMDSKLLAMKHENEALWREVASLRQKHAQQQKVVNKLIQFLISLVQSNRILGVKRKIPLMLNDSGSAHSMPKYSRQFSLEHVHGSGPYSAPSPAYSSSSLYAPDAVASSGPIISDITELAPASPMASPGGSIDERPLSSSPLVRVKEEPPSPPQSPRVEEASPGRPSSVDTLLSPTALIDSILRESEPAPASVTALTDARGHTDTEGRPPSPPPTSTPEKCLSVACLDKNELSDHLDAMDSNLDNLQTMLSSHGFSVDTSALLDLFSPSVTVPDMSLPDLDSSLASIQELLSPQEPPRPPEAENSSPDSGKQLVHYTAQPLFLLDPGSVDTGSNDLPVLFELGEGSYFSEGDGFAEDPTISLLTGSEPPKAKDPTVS
Chain of Hepatocyte nuclear factor 6 (Homo sapiens) (Q9UBC0 whole entry, looked up, the tested form may be a part): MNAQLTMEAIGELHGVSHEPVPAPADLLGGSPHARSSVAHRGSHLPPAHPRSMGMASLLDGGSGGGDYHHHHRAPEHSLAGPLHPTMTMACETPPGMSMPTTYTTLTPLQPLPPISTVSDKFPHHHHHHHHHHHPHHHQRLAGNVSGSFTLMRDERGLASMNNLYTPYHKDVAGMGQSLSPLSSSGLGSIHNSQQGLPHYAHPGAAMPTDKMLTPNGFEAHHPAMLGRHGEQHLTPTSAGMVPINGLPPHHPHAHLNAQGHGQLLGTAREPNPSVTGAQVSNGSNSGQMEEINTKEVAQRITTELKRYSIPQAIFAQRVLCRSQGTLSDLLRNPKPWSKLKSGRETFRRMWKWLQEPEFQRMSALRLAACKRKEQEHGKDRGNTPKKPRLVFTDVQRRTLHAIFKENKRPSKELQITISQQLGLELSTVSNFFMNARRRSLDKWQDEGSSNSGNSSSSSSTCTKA
Chain of Hepatocyte nuclear factor 3-beta (Homo sapiens) (Q9Y261 whole entry, looked up): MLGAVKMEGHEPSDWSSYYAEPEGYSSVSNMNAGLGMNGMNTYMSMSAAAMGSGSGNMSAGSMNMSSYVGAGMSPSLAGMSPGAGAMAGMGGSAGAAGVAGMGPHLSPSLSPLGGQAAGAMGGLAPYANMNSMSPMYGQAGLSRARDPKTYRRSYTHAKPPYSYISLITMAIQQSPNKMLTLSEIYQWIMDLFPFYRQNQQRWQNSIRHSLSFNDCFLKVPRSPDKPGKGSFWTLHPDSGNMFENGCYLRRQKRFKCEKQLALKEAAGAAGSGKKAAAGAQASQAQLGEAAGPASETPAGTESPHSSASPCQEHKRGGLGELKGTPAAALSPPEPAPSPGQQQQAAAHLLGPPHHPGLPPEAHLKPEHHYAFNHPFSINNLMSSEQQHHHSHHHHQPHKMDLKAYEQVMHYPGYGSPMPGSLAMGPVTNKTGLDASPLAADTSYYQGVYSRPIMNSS
Chain of Bile acid receptor (Homo sapiens) (Q96RI1 whole entry, looked up): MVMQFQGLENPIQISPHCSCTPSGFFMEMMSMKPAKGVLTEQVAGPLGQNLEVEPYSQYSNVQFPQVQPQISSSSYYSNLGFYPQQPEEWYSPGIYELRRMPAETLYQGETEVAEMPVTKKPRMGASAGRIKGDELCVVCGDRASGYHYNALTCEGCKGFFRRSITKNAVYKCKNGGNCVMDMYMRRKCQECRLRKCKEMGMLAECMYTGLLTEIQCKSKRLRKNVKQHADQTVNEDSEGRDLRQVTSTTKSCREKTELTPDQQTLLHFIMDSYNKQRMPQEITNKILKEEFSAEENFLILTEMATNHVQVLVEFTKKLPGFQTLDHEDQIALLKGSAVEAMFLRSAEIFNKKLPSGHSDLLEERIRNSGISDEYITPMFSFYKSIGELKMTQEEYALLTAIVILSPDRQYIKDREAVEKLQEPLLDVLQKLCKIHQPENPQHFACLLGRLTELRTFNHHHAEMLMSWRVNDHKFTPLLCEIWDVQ

For `Cc1cccc([N+](=O)[O-])c1C`, the result in experiment [1], in experiment [2], in [3], in [4], in [5] and in [6] was inactive. Further, the compound was classed as inactive in experiment [7], in [8], in experiment [9], in [10], in experiment [11] and in experiment [12]. Besides, the result in experiment [13], in experiment [14], in [15] and in experiment [16] was inactive.

On to `CCCCCCCCCCCCCCCC`, for which the outcome in [1], in [2], in experiment [3], in [4], in experiment [5] and in [6] was inactive. For the same compound, the call in experiment [7], in experiment [8], in [9], in experiment [17], in [10] and in [11] was inactive. Besides, the call in experiment [12], in [13], in experiment [14], in [15] and in experiment [16] was inactive.

Take `CC1(C)CC(N=C=O)CC(C)(CN=C=O)C1` (stereo unspecified): the outcome in [1], in experiment [2], in [3], in [18], in experiment [5] and in experiment [6] was inactive. For the same compound, the outcome in experiment [7], in experiment [8], in experiment [9], in [19], in experiment [10] and in [11] was inactive. Also, the compound was called inactive in experiment [12], in experiment [13], in [14], in experiment [15] and in experiment [16].

For the compound `Cc1ccc2ncccc2c1`, the outcome in experiment [1], in experiment [2], in experiment [3], in [4], in [18] and in experiment [5] was inactive. In addition, the compound was classed as inactive in experiment [6], in experiment [7], in experiment [8], in experiment [9], in experiment [17] and in experiment [10]. In addition, the outcome in [11], in [12], in experiment [13], in experiment [14], in experiment [15] and in experiment [16] was inactive.

Regarding `CCOc1ccc2c(c1)C(C)=CC(C)(C)N2`, the AC50 in experiment [1] is 156 µM (active); in experiment [3] it was 144 µM (active); in [5], 181 µM (active); in [7], 179 µM (active); in experiment [15], 152 µM (active); in experiment [16], 148 µM (active). Further, the outcome in [2], in experiment [6], in experiment [8], in experiment [9], in [10] and in experiment [11] was inactive. In addition, the result in [12] and in [14] was inactive.

In the case of `NCCO`, the outcome in experiment [1], in [2], in [3], in experiment [18], in [5] and in experiment [6] was inactive. Also, the result in experiment [7], in experiment [8], in experiment [9], in experiment [17], in experiment [10] and in experiment [11] was inactive. Moreover, the outcome in experiment [12], in experiment [13], in experiment [14], in [15] and in experiment [16] was inactive.

With `COc1cc(/C=C/C(=O)CC(=O)/C=C/c2ccc(O)c(OC)c2)ccc1O`, the half-maximal activity concentration (AC50) in [1] is 45.8 µM (active); in experiment [3], 42.5 µM (active); in [7], 33.4 µM (active); in experiment [9], 53.9 µM (active); in experiment [19], 51 µM (active); in experiment [10], 33.4 µM (active). Besides, the half-maximal activity concentration (AC50) is 47.4 µM (active) in experiment [14] and 52.6 µM (active) in [16]. Moreover, the compound was called inactive in experiment [2], in [4], in experiment [5], in [6], in [8] and in experiment [17]. The result in experiment [11], in experiment [12] and in experiment [13] was inactive.

For the compound `CC1=C(/C=C/C(C)=C/C=C/C(C)=C/CO)C(C)(C)CCC1`, the outcome in [1], in experiment [2], in experiment [5], in [6], in experiment [9] and in [10] was inactive. The compound was called inactive in experiment [11], in experiment [12] and in [13]. Further, the concentration at half-maximal activity (AC50) in experiment [3] was 80.7 µM (active); in [7] it was 167 µM (active); in experiment [8] it was 166 µM (active); in experiment [14] it was 158 µM (active); in [15] it was 197 µM (active); in [16] it was 106 µM (active).

The term AC50 denotes the concentration giving half of the maximal activity seen.

Values taken from PubChem BioAssay (EPA / NIEHS).
